Results on 40 compounds are retold here after PubChem BioAssay (NCI).

Molecules are shown by their SMILES. This is part of a sample that, as a whole, favours compounds with a hit. Of some 83,000 tested, about 20% had one in any assay.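 Note: values are percent growth. 100 is the growth of untreated cells, values between 100 and 0 indicate rising inhibition; between -100 and 0 indicates cell death.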 Activity calls are given as the source filed them.

For the assay, the system named is CCRF-CEM leukemia. Kind of assay: NCI-60 one-dose screen, 48 h (100 = growth as untreated, 0 = no growth, -100 = all killed). The conditions noted are these: 10 µM unless noted. On the procedure: Growth inhibition of the CCRF-CEM human tumor cell line is measured as a screen for anti-cancer activity. Cells are grown in 96 well plates and exposed to the test compound for 48 hours. Compounds are tested at a single concentration, which is 10^-5 M for most compounds. The reported endpoint is percent growth (GI% or GIPRCNT), where numbers from 0 - 100% represent growth inhibition, and numbers from -100% - 0 represent cell death. For example, a value of 40 represents 60% growth inhibition. A value of 0 means no net growth occurred over the course of the experiment. A value of -40 indicates 40% of cells at the beginning of the experiment died by the end of the experiment. A value of -100 means all cells are dead at the end of the experiment.
NCI-60 Human Tumor Cell Lines Screen was performed using the standard one-dose NCI protocol, which is described in more detail at https://dtp.cancer.gov/discovery_development/nci-60/default.htm.
Compounds with GIPRCNT values below 10 were considered active. Activity score was based on GIPRCNT using the following formula: […]
Score is 0 for GIPRCNT values of 100 or above, 50 for GIPRCNT values of 0, and 100 for GIPRCNT values of -100.
With `CCOC(=S)S[C@H]1C[C@@H]2[C@H](CC[C@]3(C)C(=O)CC[C@@H]23)[C@@]2(C)CCC(=O)C=C12`, the growth was 107% (inactive).

As for `C/C(Cc1ccc(Cl)cc1)=C(\c1ccc(OCCN2CCOCC2)cc1)c1ccc(OC(=O)Cc2ccccc2)cc1`, the growth was 98.9% (inactive).

For the compound `O=C1CNC(c2ccccc2)c2cc(Cl)ccc2N1` (stereo not given), the growth is 94.2% (inactive).

As to `CC(CC1CCCCC1)NCc1ccccc1` (stereo not given), the growth is 100% (inactive).

As for `CN(C)C1C(=O)C(C(N)=O)=C(O)C2(O)C(=O)C3=C(O)c4c(O)cccc4C(C)(O)C3CC12.[Cl][Sb]([Cl])[Cl]` (stereo not given), the growth is 17% (inactive).

For the compound `CC[C@H](C)[C@H](NC(=O)[C@H]1CCCCN1C)C(=O)N(C)[C@H](C[C@@H](OC(C)=O)c1nc(C(=O)N[C@@H](Cc2ccccc2)C[C@H](C)C(=O)OC)cs1)C(C)C`, the growth was 4.02% (active).

Consider `CCCCCCC(=O)NC1=C(N2CC2)C(=O)C(NC(=O)CCCCCC)=C(N2CC2)C1=O`, for which the growth is 50.7% (inactive).

For `Nc1ccc(-c2nc3cc(F)ccc3[se]2)cc1F`, the growth is 44.8% (inactive).

With `COC(=O)[C@@H](C)C[C@H](Cc1ccccc1)NC(=O)c1cccc([C@@H](C[C@H](C(C)C)N(C)C(=O)[C@@H](NC(=O)[C@H]2CCCCN2C)C(C)C)OC(C)=O)n1`, the growth is 7.41% (active).

Consider `CNC(=O)Oc1ccc(C(C)(C)C)cc1OC(=O)NC`, for which the growth was 96.6% (inactive).

On to `N#C[S-].[Au+].c1ccc(CN2[CH-]N(Cc3ccccc3)C(c3ccccc3)=C2c2ccccc2)cc1`, for which the growth is 1.1% (active).

For the compound `CCC1(C(C)C)C(=O)NC(=S)NC1=O`, the growth was 97.3% (inactive).

`O=C1N[C@@H]2[C@@H](O)[C@@H](O)[C@H](O)C[C@H]2c2cc3c(c(O)c21)OCO3`: the growth was 2.84% (active).

With `C[C@@H]1C[C@@]2(C)[C@@H](CC[C@@H]3[C@@H]2CC[C@]2(C)C(=O)CC[C@@H]32)CC1=O`, the growth was 83.7% (inactive).

For `CN(C)C(=O)Oc1ccccc1`, the growth is 104% (inactive).

Take `COc1ccc(/C=C\c2cc(OC)c(OC)c(OC)c2)cc1NC(=O)/C=C/c1cc(OC)c(OC)c(OC)c1`: the growth was 39.2% (inactive).

Consider `CC[C@H](C)[C@H](NC(=O)N[C@@H](C)c1ccccc1)C(=O)N(C)[C@H](C[C@@H](OC(C)=O)c1nc(C(=O)N[C@@H](Cc2ccccc2)C[C@H](C)C(=O)OC)cs1)C(C)C`, for which the growth was 10.7% (inactive).

Turning to `CSc1nc(Cl)cc(N2CC2)n1`, the growth was 77.6% (inactive).

In the case of `CCCCOc1ccc(C(N)Cc2ccccc2)cc1` (stereo not given), the growth was 98.5% (inactive).

As to `COc1ccc(/C=C\c2cc(OC)c(OC)c(OC)c2)cc1OCC(=O)Nc1nc2ccc(C(F)(F)F)cc2s1`, the growth is 25.4% (inactive).

With `CCC(O)(CN)c1ccccc1` (stereo not given), the growth was 90.1% (inactive).

As for `COc1cc(/C=C\c2cc(OC)c(OC)c(OC)c2)cc(N/C=C\C(=O)c2cc(OC)c(OC)c(OC)c2)c1OC`, the growth was 8.89% (active).

Take `Clc1cccc(Cl)c1Cl`: the growth was 96.4% (inactive).

For `Oc1ccc2c3c1OC1[C@@H](O)CC[C@@]4(O)[C@@H](C2)N(CC2CCC2)CC[C@]314` (stereo not given in full), the growth was 97.5% (inactive).

For the compound `COC1CC2c3ccccc3C1C(C)=[N+]2C` (stereo not given), the growth is 76.7% (inactive).

As to `O=[N+]([O-])c1cc([N+](=O)[O-])c(Nn2c3ccccc3c3ccccc32)c([N+](=O)[O-])c1`, the growth is -0.784% (active).

With `CC[C@H](C)[C@H](NC(=O)C12C3C4C1C1C2C3C41NC(C)=O)C(=O)N(C)[C@H](C[C@@H](OC(C)=O)c1nc(C(=O)N[C@@H](Cc2ccccc2)C[C@H](C)C(=O)OC)cs1)C(C)C` (stereo not given in full), the growth was 12.2% (inactive).

For the compound `O=[N+]([O-])/C=C\c1ccc(Cl)c(Cl)c1`, the growth is 33.6% (inactive).

`COC(=O)[C@@H](C)C[C@H](Cc1ccccc1)NC(=O)c1csc([C@@H](C[C@H](C(C)C)N(C)C(=O)[C@@H](NC(=O)[C@H]2CCCCN2C)c2ccc(F)cc2)OC(C)=O)n1`: the growth is 8.77% (active).

`COc1cc(NC(C)CCCNC2CN3CCC2CC3)c2ncccc2c1` (stereo not given): the growth was 77.7% (inactive).

For `Cc1ccc(C(Cc2ccccc2)NCCO)cc1` (stereo not given), the growth was 98.5% (inactive).

On to `CC[C@H](C)[C@H](NC(=O)[C@H]1CCCCN1C)C(=O)N(C)[C@H](C[C@@H](OC(C)=O)c1cccc(C(=O)N[C@@H](Cc2ccccc2)C[C@H](C)C(=O)O)n1)C(C)C`, for which the growth is 16.8% (inactive).

Consider `COc1ccc(/C=C\c2cc(OC)c(OC)c(OC)c2)c(NS(=O)(=O)c2ccc(C)cc2)c1O`, for which the growth is 21.9% (inactive).

For `NC(=O)C(Br)c1ccccc1` (stereo not given), the growth was 60.6% (inactive).

For the compound `CC(=O)OC1CCC2(C)C(CCC3C2CC(=O)C2(C)C3CC(Sc3ccc(N(CCCl)CCCl)cc3)C2C(C)=O)C1` (stereo not given), the growth was 63.1% (inactive).

On to `O=[N+]([O-])c1cnc[nH]1`, for which the growth was 103% (inactive).

For `O=[As](O)(O)c1ccccc1[As](=O)(O)O`, the growth was 110% (inactive).

On to `O=C(CCCCCCC(=O)Nc1ccc(N(CCCl)CCCl)cc1)NO`, for which the growth was 19.4% (inactive).

Take `COC1OC(CO)C(O)C(O)[CH]1[Hg][O]C(C)=O` (stereo not given): the growth was 96.1% (inactive).

Turning to `COc1cc(NCCCN=C(N)N)c2ncccc2c1`, the growth was 95.8% (inactive).
